Pf growth 48h: inhibits P. falciparum growth in the first generation, 48 h. hit rate 5.9% among 310,000. P. falciparum luciferase growth in erythrocytes, 48 h. Potency, µM (series often up to 28.7 µM), inactives show at the top dose activity change, negative = inhibition, hits mostly inhibitors; also: potency is read from the fitted curve at half-maximal effect
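In quantitative HTS format, infected erythrocytes bearing luciferase-reporter parasites were treated for a single generation at 37 C. Luminescence after adding detection reagent served as the growth measure.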
HCV inhibitor: blocks hepatitis C virus. Potency, µM (series often up to 41.8 µM), without a hit: at the highest dose activity change, negative = inhibition, actives largely listed as inhibitors. AID 651820. hit rate 3.4% among 340,000. Huh7.5.1 HCVcc-Cre infection, luciferase reporter, 44 h; also: potency is read from the fitted curve at half-maximal effect
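Luciferase read-out (15 sec integration) after a 15 min room-temperature substrate step quantifies HCVcc-Cre infection. Cells, 1,000 per well, had compound added 4 h post-plating, then virus at ~0.5 moi, and were cultured 44 h.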
Pf growth 96h: inhibits malaria parasite growth, 96 h; P. falciparum luciferase reporter growth, 96 h; Potency, µM (titrated, usually from 28.7 µM), for inactives: at the highest dose activity change, negative = inhibition, usual class: inhibitors; hit rate 6.9% among 320,000; AID 504834; also: potency is read from the fitted curve at half-maximal effect
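P. falciparum expressing integrated firefly luciferase grown in erythrocytes (2% hematocrit, 0.05% parasitemia final) with compounds for 96 hours at 37 C, 5% CO2. Growth inhibition read as loss of luminescence after adding luciferase detection reagent.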
HCMV antiviral: human cytomegalovirus inhibition | HFF cells, HCMV-luciferase reporter, 72 h; active compounds read low | activity change, negative = inhibition, % at 57.5 µM | hit rate 4.5% among 410,000; in the data active = activity change below about -60%; inconclusive = no clear call, values can overlap the other calls; inactive = above about -39%
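Two compound doses tested in HFFs infected with HCMV-luciferase, MOI 1 PFU/cell, 72 h at 37C. Lysate luminescence read with OneGlo; data normalized against buffer-only and 10uM Salinomycin inhibitor controls.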
An asterisk follows results filed as active; ! = not active in a repeat; [ ] = another dose, or the depositor's remark. Shown are actives, neighbours in structure and some others; about 13% of the full set was active somewhere. Unless noted, calls follow the shape of the dose curve; as a rule, active = well fitted inhibition curve with a large enough effect; inconclusive = small, poorly fitted or top-dose-only effect, or another doubt; inactive = no such curve, though single readings can be large or run the other way. % is scaled to controls: 0 for no effect and ±100 for the full control effect.

Screening CCc1cc2cc(C)cc(C)c2nc1SCC(=O)N1CCN(C(=O)c2ccco2)CC1 returned Pf growth 48h -24%, HCV inhibitor inconclusive, Pf growth 96h 8.3µM* and HCMV antiviral -1.
S=C1NC2(CCCCCC2)N=C1c1ccccc1 was read as Pf growth 48h 13µM*, HCV inhibitor inconclusive, Pf growth 96h 153% and HCMV antiviral 5.
COCCCNC(=O)c1csc([C@@H]2C[C@H](O)[C@@H](CO)O2)n1 was read as HCMV antiviral 1.
CCOC(=O)c1cc(-c2ccc(C)cc2)n(CCC(=O)NCCCOC)c1C was read as Pf growth 48h 0%, HCV inhibitor -7% and HCMV antiviral 1.
Screening CC(NC(=O)OCc1ccccc1)C(=O)Oc1cc2oc(=O)cc(-c3ccccc3)c2cc1Cl (configuration not stated) returned Pf growth 48h 10%, HCV inhibitor 25%, Pf growth 96h -29% and HCMV antiviral -94*.
Cc1ccsc1CNCc1cc(Cl)ccc1O was read as Pf growth 48h 1.7µM*, HCV inhibitor inconclusive, Pf growth 96h 2.9µM* and HCMV antiviral -25.
CCC1=C2CC[C@H]3C(=O)N(C)C(=O)[C@H]3[C@H]2[C@@]2(Cc3ccccc3)C(=NCCOC)OC(=O)N2C1=O was read as Pf growth 48h 37%, HCV inhibitor 15%, Pf growth 96h 40% and HCMV antiviral -7.
For CCN1CCN(Cc2ccc(NC(=O)c3ccc(C)c(NC(=O)c4cccc5[nH]ccc45)c3)cc2C(F)(F)F)CC1 the results were Pf growth 48h 12µM*, HCV inhibitor 9%, Pf growth 96h 10µM* and HCMV antiviral -99*!.
`COc1ccc(NC(=O)c2nnn(CC(=O)Nc3cc(C)cc(C)c3)c2N)c(OC)c1` gave HCMV antiviral 11.
COc1ccc(OCC(=O)Nc2ccc3c(c2)C(=O)NC3=O)cc1 was read as Pf growth 48h 21%, HCV inhibitor 8%, Pf growth 96h 12µM* and HCMV antiviral -22.
`CCOC(=O)C1CCCN(S(=O)(=O)c2cc(Br)cc3c2N(C(=O)C2CC2)CC3)C1` (configuration not stated) gave Pf growth 48h 3.3µM*, HCV inhibitor 1%, Pf growth 96h 36% and HCMV antiviral 31.
`COc1ccc(-c2cc(C(F)(F)F)n3nc(C(=O)Nc4cccc(Cl)c4Cl)cc3n2)cc1OC` gave HCMV antiviral -4.
For Cc1ccc(CNC(=O)CCCCn2c(=O)c3ccccc3n(Cc3c(C)cc(C)cc3C)c2=O)cc1 the results were HCMV antiviral 12.
For CCOC(=O)/C(=C\c1cccc(O)c1)c1nc2sc(C)c(C)c2c(=O)[nH]1 the results were Pf growth 48h inconclusive, HCV inhibitor 1%, Pf growth 96h inconclusive and HCMV antiviral -99*.
`CCOC(=O)C1(Cc2ccccc2Cl)CCN(C(=O)CN2CCOC2=O)CC1` gave Pf growth 48h 0%, HCV inhibitor 10%, Pf growth 96h 39% and HCMV antiviral 1.
For COc1ccc(C2c3[nH]c4ccccc4c3C[C@H]3C(=O)N(c4ccccc4C(=O)N4CCC(C(=O)O)CC4)C(=O)N23)cc1 (some centres not stated) the results were Pf growth 48h 12µM*, HCV inhibitor -66%, Pf growth 96h inconclusive and HCMV antiviral -11.
`COc1ccc(/C=N/Nc2nc3ccccc3[nH]2)cc1OC` gave Pf growth 48h 0.47µM*, HCV inhibitor -12%, Pf growth 96h inconclusive and HCMV antiviral 77.
Screening COc1cccc(C(=O)CN2CCN(S(=O)(=O)c3cccc([N+](=O)[O-])c3)CC2)c1 returned Pf growth 48h -2%, HCV inhibitor -4%, Pf growth 96h 0.41µM* and HCMV antiviral -25.
Screening CCOC(=O)c1ccc(Nc2cc(C)nc(-c3ccccc3)n2)cc1 returned Pf growth 48h 10µM*, HCV inhibitor inconclusive, Pf growth 96h 51% and HCMV antiviral -76*.
Cc1ccc(S(=O)(=O)NCC2CCC(C(=O)NCc3ccc(F)cc3)CC2)cc1 (configuration not stated) was read as HCMV antiviral 0.
O=C(COc1ccc(C(=O)NCc2cccnc2)cc1)Nc1cccc(C(F)(F)F)c1 was read as Pf growth 48h -18%, HCV inhibitor inconclusive, Pf growth 96h inconclusive and HCMV antiviral -38.
CCc1cc2c(cc3c(=O)n(CCCC(=O)NCc4ccccc4Cl)nc(CC)n32)s1 was read as HCMV antiviral 62.

Compound activity (PubChem BioAssay)
